The entries come from a sample that favours hits as a whole.
CapD inh – CapD enzyme inhibition | purified CapD enzyme, fluorescence intensity read-out; hits give low values | AID 492967 | z-score (concentration not given with the values) | actives 0.23% (n = 140,000); in the data active means z-score mostly below about -2.9, no sharp cut-off; inactive means mostly above about -1.9
Hits are given with their value; - = inactive.

SMILES	CapD inh
O=C(c1ccccc1Cl)N(Cc1ccccc1)c1ccccn1	-
COc1ccc(SCC(=O)Nc2ccccn2)cc1	-
COCCNC(=S)Nc1ccc2nc(N3CCN(C)CC3)cc(C)c2c1	-
COC(=O)N(c1ccc(SC)cc1)c1nc(C)cc(C)n1	-
COc1ccc(N2C(=O)NC(=O)/C(=C/c3ccc(N(C)C)c(Br)c3)C2=O)cc1	-
Nc1c(Nc2ccc(F)cc2)sc2c(O)cc(=O)[nH]c12	-4.1
COC(=O)CNC(=O)c1ccccc1	-
C=CCN1C(=O)/C(=C/c2ccco2)C(=O)NC1=S	-4.7
CCOc1cc2c(cc1OCC)C1C(C(=O)N3CCCCC3)c3ccccc3C(=O)N1CC2 (stereo unspecified)	-5.9
COc1ccccc1CCOC(=O)NNC(=O)c1cc(C)[nH]n1	-
CN(c1ccccc1)S(=O)(=O)Cc1ccccc1	-
CCOC(=O)c1sc2sc(C(C)=O)c(C)c2c1C	-
CN(C)/C=C/C(=O)c1cccc(C(F)(F)F)c1	-
CN(C)/C=C/C=C1\CCCC1=O	-9
CN(C)c1ccc(C=C(C#N)C#N)cc1	-
CC(C(=O)O)N1C(=O)/C(=C\c2ccco2)SC1=S (stereo unspecified)	-4.9
COc1ccc2[nH]c(C)c(CCN(Cc3cccs3)C(=S)NC3CCCCC3)c2c1	-
Cc1ccc(-c2nc(-c3ccccc3)nc(N3CCN(C)CC3)c2C#N)cc1	-
CCOC(=O)c1sc2ncnc(N3CCc4ccccc4C3)c2c1C	-
COc1ccccc1N1C(=O)C(Cc2ccccc2)N=C1N(C)CCCc1ccco1 (stereo unspecified)	-
COc1ccc(C2OC(COc3ccc4c(C)cc(=O)oc4c3)=NN2C(C)=O)cc1 (stereo unspecified)	-
N#CC(C#N)=C(N)/C(C#N)=C/c1c[nH]c2ccccc12	-3
COc1cc(OC)nc(CSc2nc3ccccc3[nH]2)n1	-
CCOC(=O)C1=C(C)OC(N)=C(C#N)C12C(=O)Nc1ccc(C)cc12 (stereo unspecified)	-
CC(=O)Nc1ccc2nc(C)sc2c1	-5.7
SMILES	CapD inh
O=c1cc(O)c2sc(Nc3ccccc3)nc2[nH]1	-
CC(=O)c1ccc2c(c1)CCO2	-
Cc1cnc(NC(=O)c2c(O)c3c(n(CC(C)C)c2=O)CCCC3)s1	-
CN(C)C(=O)c1cccc2c1NC(c1ccc(Br)cc1)C1CC=CC21 (stereo unspecified)	-
COc1ccc(N(C(C)=O)C2SC(=O)N(c3ccccc3)C2=O)cc1 (stereo unspecified)	-
CCCc1cc(=O)oc2cc(OC(C)C)c(Cl)cc12	-
COc1ccc(C2/C(=C(\O)c3ccccc3)C(=O)C(=O)N2CCN2CCOCC2)cc1 (stereo unspecified)	-
O=C1NC(=S)N(c2ccccc2)C(=O)/C1=C/C=C/c1ccco1	-
O=C(O)Cc1ccccc1C(=O)N1CCN(c2c(Cl)cncc2Cl)CC1	-
CN1/C(=C\C=Nc2cccc(C(=O)O)c2)C(C)(C)c2ccccc21	-
COC(=O)C1C(=O)C2=C(CC1C)Nc1ccccc1NC2c1ccccc1C (stereo unspecified)	-4
N#CN=C(Oc1ccccc1)Oc1ccccc1	-
Cc1cc(/C=C2\C(=O)NC(=S)N(c3ccc(Cl)cc3)C2=O)c(C)n1-c1cc(C(=O)O)cc(C(=O)O)c1	-6.2
O=C(CCCn1sc2ccccc2c1=O)N1CCCC1	-
Oc1c(C(c2ccccc2Cl)N2CCCCC2)ccc2cccnc12 (stereo unspecified)	-
O=C(O)CCCCc1cccs1	-
O=C1CCCC2=C1C(c1cccs1)Nc1ccccc1N2 (stereo unspecified)	-3.5
C/C(C=Nc1ccccc1)=C\Nc1ccccc1	-5
N#Cc1c(-c2ccccc2)[nH]c(=S)[nH]c1=O	-6.1
Cc1ccc(C(=O)N2CCN(C(=O)c3ccccc3)C2)cc1	-
Cc1ccc(/C=C2\CC/C(=C\c3ccc(C)o3)C2=O)o1	-
CC(C)CC1(C(=O)O)NC(c2ccccc2O)C2C(=O)N(Cc3ccccc3)C(=O)C21 (stereo unspecified)	-
CCOC(=O)C1=C(C)N=c2s/c(=C\c3ccc(OC(C)=O)cc3)c(=O)n2C1c1cccc([N+](=O)[O-])c1 (stereo unspecified)	-
CCn1c(=O)cc(OCC(=O)N2CCC3(CC2)OCCO3)c2ccccc21	-
O=C(NNC(=O)c1ccc(O)cc1)OCCc1ccc(Cl)cc1Cl	-
SMILES	CapD inh
O=C(O)CN1C(=O)Nc2ccc(Br)cc2C1c1ccccc1 (stereo unspecified)	-
CCc1ccc(N(C)S(=O)(=O)c2ccc3[nH]cc(C(=O)N4CCCCCC4)c(=O)c3c2)cc1	-
O=C(Cc1ccccc1)SC1=NCCS1	-
Cc1cc(OCC(=O)N(C)C2CCCCC2)ccc1Cl	-
CC(=O)Nc1ccc(NC(=O)COC(=O)C2(c3ccc(Cl)cc3)CCCC2)cc1	-
O=C1OC(c2ccccc2)=N/C1=C\C=C\c1ccccc1	-
O/N=C\c1cn(-c2ccccc2)nc1-c1ccc(Br)cc1	-

Assay outcomes from PubChem.
